# Results taken from PubChem BioAssay.
# Inconclusive results are not listed. For some of these results: Measured potencies and affinities stand elsewhere. Active and inactive are the calls of the source. Unless noted, no rule for the calls is given here.
# What was measured:
# [1] = antimalarial activity against Dd2 strain (AID 2302;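 active = growth inhibition above 50% at the single 2 µM test dose, taken to imply half-maximal potency below 2 µM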;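 also: 0% = DMSO untreated growth and 100% = chloroquine plus artemisinin killed control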); conditions: P. falciparum Dd2 in RBCs, LDH growth readout, 72 h; at 2 µM; stronger effect = higher value
# [2] = human hepatoma cell viability loss – ATP luminescence, cytotoxicity control for P. falciparum antimalarial project, primary screen (AID 2303;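 active = inhibition above 50%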;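 also: 0% = DMSO wells and 100% = digitonin-killed cells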); conditions: HepG2 viability, 24-48 h, at 10 µM, stronger effect = higher value
# [3] = biological target: L-lactate dehydrogenase (Plasmodium falciparum (isolate CDC / Honduras)) (UniProt Q27743); assay: PfLDH activity inhibition – cell lysate, 3D7 strain, counter-screen for P. falciparum growth inhibition project (AID 2304);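 also: 0% = vehicle and 100% = reference inhibitor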; conditions: P. falciparum 3D7 crude extract, LDH APAD/NBT absorbance; at 2 µM; stronger effect = higher value
# Chain of L-lactate dehydrogenase (Plasmodium falciparum (isolate CDC / Honduras)) (Q27743 whole entry, looked up): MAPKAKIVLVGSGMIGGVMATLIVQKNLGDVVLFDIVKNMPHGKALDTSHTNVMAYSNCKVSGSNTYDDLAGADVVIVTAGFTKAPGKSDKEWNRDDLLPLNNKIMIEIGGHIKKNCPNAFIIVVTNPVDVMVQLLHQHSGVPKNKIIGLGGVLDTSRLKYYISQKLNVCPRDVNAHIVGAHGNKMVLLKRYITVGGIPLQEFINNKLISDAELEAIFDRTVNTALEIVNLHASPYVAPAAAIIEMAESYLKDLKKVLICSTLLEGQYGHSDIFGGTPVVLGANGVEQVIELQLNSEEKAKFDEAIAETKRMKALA
# [4] = inhibition of 3D7 malaria parasite growth – strain 3D7 (AID 2306);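 also: 0% = DMSO wells and 100% = chloroquine plus artemisinin control wells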; conditions: P. falciparum 3D7 erythrocytic growth, LDH absorbance, 72 h; at 2 µM; stronger effect = higher value
# [5] = biological target: Protein kinase 7 (PK7), Plasmodium falciparum 3D7 (PF3D7_0213400) (UniProt Q7YTF7); assay: inhibition of Plasmodium PK7 catalytic activity – biochemical, TCAMS antimalarial set, Kinase-Glo luminescence (AID 1159587); conditions: recombinant PfPK7, Kinase-Glo ATP depletion luminescence
# Chain of Protein kinase 7 (PK7), Plasmodium falciparum 3D7 (PF3D7_0213400) (Q7YTF7 1-343): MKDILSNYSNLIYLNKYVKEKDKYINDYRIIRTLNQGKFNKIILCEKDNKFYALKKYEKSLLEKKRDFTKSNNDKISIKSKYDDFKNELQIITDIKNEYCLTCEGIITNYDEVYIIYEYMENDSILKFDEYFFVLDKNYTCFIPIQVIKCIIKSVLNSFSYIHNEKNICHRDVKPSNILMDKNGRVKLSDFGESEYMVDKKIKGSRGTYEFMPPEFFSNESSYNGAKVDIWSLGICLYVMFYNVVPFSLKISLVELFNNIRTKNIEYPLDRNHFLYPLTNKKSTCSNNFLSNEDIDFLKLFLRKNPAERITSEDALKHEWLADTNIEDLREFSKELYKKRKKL
# [6] = biological target: Calcium-dependent protein kinase 4 (Plasmodium falciparum (isolate 3D7)) (UniProt Q8IBS5); assay: PfCDPK4 kinase inhibitors, biochemical, TCAMS library (AID 1159588; cut-off not given, nearly all actives have IC50 up to about 0.91 µM); conditions: recombinant PfCDPK4, Kinase-Glo ATP depletion luminescence
# Chain of Calcium-dependent protein kinase 4 (Plasmodium falciparum (isolate 3D7)) (Q8IBS5 whole entry, looked up): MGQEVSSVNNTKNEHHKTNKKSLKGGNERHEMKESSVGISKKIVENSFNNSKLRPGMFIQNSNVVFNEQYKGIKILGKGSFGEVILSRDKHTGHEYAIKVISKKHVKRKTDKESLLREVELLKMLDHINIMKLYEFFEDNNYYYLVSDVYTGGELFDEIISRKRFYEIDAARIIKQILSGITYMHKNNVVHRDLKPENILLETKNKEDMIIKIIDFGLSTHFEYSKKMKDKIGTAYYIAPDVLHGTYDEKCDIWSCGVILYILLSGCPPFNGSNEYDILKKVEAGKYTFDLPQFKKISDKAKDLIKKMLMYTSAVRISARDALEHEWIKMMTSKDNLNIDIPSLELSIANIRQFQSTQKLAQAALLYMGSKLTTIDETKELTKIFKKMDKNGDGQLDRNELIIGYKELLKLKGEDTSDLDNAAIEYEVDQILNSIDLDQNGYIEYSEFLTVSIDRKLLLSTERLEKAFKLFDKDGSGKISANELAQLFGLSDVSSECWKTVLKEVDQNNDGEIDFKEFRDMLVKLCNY
# [7] = viability loss with induced miR-34 in A549 – imaging, A549 dox-inducible miR-34, nuclei and caspase counts, primary screen (AID 1347080;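 active = compounds whose cell count with miR-34 switched on is under 0.7 times the count with it off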); conditions: A549 miR-34 inducible, Hoechst nuclei count, 48 h
# [8] = blockers of cellular phospholipid synthesis – cell-based, LOPAC library, screen 4, primary screen (AID 1347384); conditions: animal cells, phospholipid biosynthesis inhibition screen; at 10 µM
# [9] = galactose survival enhancers in mitochondrial complex I cybrids – cell-based, galactose medium, ATP luminescence, primary screen (AID 1645843;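 active = z-score of at least 1.8 in each of two replicates, scored against plate mean and spread of sample wells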;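 also: positive z means more ATP and so rescue of galactose-driven cybrid death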); conditions: complex I mutant cybrid cells, 72 h, stronger effect = higher value
# [10] = biological target: Plasmodium falciparum protein kinase 6 (PK6, PF3D7_1337100) (UniProt Q8IDW1); assay: PfPK6 kinase inhibitors, biochemical, TCAMS library (AID 1159586); conditions: recombinant PfPK6, Kinase-Glo ATP depletion luminescence
# Chain of Plasmodium falciparum protein kinase 6 (PK6, PF3D7_1337100) (Q8IDW1 1-305): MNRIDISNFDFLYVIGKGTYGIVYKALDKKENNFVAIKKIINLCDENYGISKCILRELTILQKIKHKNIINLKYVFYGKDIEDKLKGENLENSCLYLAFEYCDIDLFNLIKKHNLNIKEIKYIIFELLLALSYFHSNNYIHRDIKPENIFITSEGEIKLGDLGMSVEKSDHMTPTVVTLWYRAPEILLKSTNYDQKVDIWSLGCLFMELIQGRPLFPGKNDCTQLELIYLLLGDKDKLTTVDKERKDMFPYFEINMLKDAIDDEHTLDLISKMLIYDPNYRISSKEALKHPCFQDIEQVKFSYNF
# [11] = viability loss in pontine glioma line – cell-based, SU-DIPG-XVII, MIPE5.0, CellTiter-Glo, qHTS, dose response (AID 1347060; cut-off not given, nearly all actives have AC50 up to about 26 µM;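 also: cells exposed to compound for 48 hours before viability readout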); conditions: CellTiter-Glo ATP luminescence
# [12] = viability loss in pontine glioma line – cell-based, JHH-DIPG-1, MIPE4.0, CellTiter-Glo, qHTS, dose response (AID 1347062; cut-off not given, nearly all actives have AC50 up to about 27 µM;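 also: cells exposed to compound for two days before readout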); conditions: JHH-DIPG-1 viability, CellTiter-Glo ATP luminescence
# [13] = viability loss in pontine glioma line – cell-based, SU-DIPG-IV, MIPE4.0, CellTiter-Glo, qHTS, dose response (AID 1347063; cut-off not given, nearly all actives have AC50 up to about 30 µM;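 also: compound exposure lasted 48 hours before the viability readout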); conditions: CellTiter-Glo ATP luminescence
# [14] = viability loss in pontine glioma line – cell-based, SU-DIPG-XXV, MIPE5.0, CellTiter-Glo, qHTS, dose response (AID 1347065; cut-off not given, nearly all actives have AC50 up to about 26 µM;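 also: cells exposed to compound for 48 hours before ATP readout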); conditions: CellTiter-Glo ATP luminescence
# [15] = growth inhibition of DIPG cells – cell-based, MIPE4.0 library, CellTiter-Glo luminescence, qHTS (AID 1347066; cut-off not given, nearly all actives have AC50 up to about 30 µM;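 also: cells exposed to compound for 48 hours before readout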); conditions: SU-DIPG-VI viability, CellTiter-Glo ATP luminescence
# [16] = JHH-DIPG-1 glioma cell viability, MIPE5.0 library, CellTiter-Glo luminescence, qHTS (AID 1347067; cut-off not given, nearly all actives have AC50 up to about 26 µM;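 also: cells exposed to compound for 48 hours before readout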); conditions: JHH-DIPG-1 glioma viability, CellTiter-Glo ATP luminescence
# [17] = growth inhibition of DIPG cells – cell-based, MIPE5.0 library, qHTS (AID 1347068; cut-off not given, nearly all actives have IC50 up to about 30 µM;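 also: cells exposed to compound for 48 hours before viability readout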); conditions: SU-DIPG-XXV viability
# [18] = compounds altering HSF1 focus formation in cells – imaging, Selleck Cancer Library (AID 1347162; in the data active = plate-normalised HSF1 focus index below about 0.46); conditions: human cells, HSF1 nuclear foci imaging, at 10 µM; SSMD: measured here: HSF1 foci SSMD mean; cell count: measured here: cell number; plate-normalised HSF1 focus index: stronger effect = lower value
# [19] = stronger effect = lower value, cell number ratio, induced over uninduced
# [20] = measured here: relative caspase fold change +Dox/-Dox
# [21] = measured here: total cells with miR-34 induction, stronger effect = lower value
# [22] = measured here: total cells without miR-34 induction
smiles,measurement,setting,value
Cn1c(=O)c(-c2c(Cl)cccc2Cl)cc2cnc(Nc3ccc(N4CCOCC4)cc3)nc21,growth inhibition,[1],97% (active)
same,inhibition,[2],64% (active)
same,inhibition,[3],4% (inactive)
same,growth inhibition,[4],98% (active)
same,outcome,[5],inactive
same,outcome,[6],inactive
same,fold change,[7]; [19],1.06 (inactive)
same,fold change,[7]; [20],1.37
same,cell count,[7]; [21],814
same,cell count,[7]; [22],768
same,outcome,[8],inactive
same,z-score,[9],-1.38 (inactive)
O=C(Nc1cccc(-c2nn3ccccc3c2-c2ccnc(Nc3ccc(C(=O)N4CCOCC4)cc3)n2)c1)c1c(F)cccc1F,growth inhibition,[1],97% (active)
same,inhibition,[2],72% (active)
same,inhibition,[3],4% (inactive)
same,growth inhibition,[4],99% (active)
same,outcome,[10],inactive
same,outcome,[5],inactive
CN1CCN(c2ccc(Nc3nccc(-c4c(-c5cccc(NC(=O)c6c(F)cccc6F)c5)nn5ccccc45)n3)cc2)CC1,growth inhibition,[1],98% (active)
same,inhibition,[2],86% (active)
same,inhibition,[3],-3% (inactive)
same,growth inhibition,[4],98% (active)
same,outcome,[10],inactive
same,outcome,[5],inactive
COc1ccc(Nc2ncc(C#N)c(Nc3ccccc3C(N)=O)n2)cc1N1CCN(C)CC1,growth inhibition,[1],97% (active)
same,inhibition,[2],56% (active)
same,inhibition,[3],-1% (inactive)
same,growth inhibition,[4],93% (active)
same,outcome,[5],inactive
same,outcome,[6],inactive
CCn1c(-c2nonc2N)nc2c(-c3cccc(Cl)c3)ncc(OCCCNCc3cnc(C)nc3N)c21,growth inhibition,[1],48% (inactive)
same,inhibition,[2],21% (inactive)
same,inhibition,[3],3% (inactive)
same,growth inhibition,[4],93% (active)
same,outcome,[10],inactive
same,outcome,[5],inactive
CCN(CC)CCOc1ccc(Nc2ncc3cc(-c4c(Cl)cccc4Cl)c(=O)n(C)c3n2)cc1,growth inhibition,[1],91% (active)
same,inhibition,[2],72% (active)
same,inhibition,[3],1% (inactive)
same,growth inhibition,[4],90% (active)
same,outcome,[5],inactive
same,outcome,[6],inactive
same,AC50,[11],417 nM (active)
same,AC50,[12],2960 nM (active)
same,AC50,[13],4180 nM (active)
same,AC50,[14],1860 nM (active)
same,AC50,[15],20900 nM (active)
same,AC50,[16],4680 nM (active)
same,IC50,[17],2950 nM (active)
same,fold change,[7]; [19],1.1 (inactive)
same,fold change,[7]; [20],0.543
same,cell count,[7]; [21],761
same,cell count,[7]; [22],694
same,SSMD,[18],-11.2
same,cell count,[18],5360
same,plate-normalised HSF1 focus index,[18],0.335 (inactive)
same,outcome,[8],inactive
same,z-score,[9],-1.38 (inactive)
NCCNC(=O)c1ccc(-c2cnc3[nH]cc(-c4ccc(C(N)=O)cc4)c3c2)cc1,growth inhibition,[1],98% (active)
same,inhibition,[2],2% (inactive)
same,inhibition,[3],-2% (inactive)
same,growth inhibition,[4],99% (active)
same,outcome,[5],inactive
same,outcome,[6],inactive
CCn1c(-c2nonc2N)nc2c(-c3ccccc3)ncc(OCCCCNCCc3ncc[nH]3)c21,growth inhibition,[1],42% (inactive)
same,inhibition,[2],34% (inactive)
same,inhibition,[3],-1% (inactive)
same,growth inhibition,[4],92% (active)
same,outcome,[10],inactive
same,outcome,[5],inactive
O=c1[nH]ccc2nc(N[C@@H]3CCCNC3)nc(Nc3ccc(S(=O)(=O)N4CCOCC4)cc3)c12,growth inhibition,[1],99% (active)
same,inhibition,[2],13% (inactive)
same,inhibition,[3],0% (inactive)
same,growth inhibition,[4],96% (active)
same,outcome,[5],inactive
same,outcome,[6],inactive
NC[C@H](CC1CCCCC1)NC(=O)c1ccc(-c2ccnc3[nH]ccc23)s1,growth inhibition,[1],4% (inactive)
same,inhibition,[2],39% (inactive)
same,inhibition,[3],5% (inactive)
same,growth inhibition,[4],98% (active)
same,outcome,[10],inactive
same,outcome,[5],inactive
COc1cc(Nc2nccc(-c3c(-c4cccc(NC(=O)c5c(F)cccc5F)c4)nn4ccccc34)n2)cc(OC)c1OC,growth inhibition,[1],98% (active)
same,inhibition,[2],74% (active)
same,inhibition,[3],4% (inactive)
same,growth inhibition,[4],98% (active)
same,outcome,[10],inactive
same,outcome,[5],inactive
COCCOc1ccc(Nc2nccc(-c3c(-c4cccc(NC(=O)c5c(F)cccc5F)c4)nn4ccccc34)n2)cc1Cl,growth inhibition,[1],97% (active)
same,inhibition,[2],53% (active)
same,inhibition,[3],4% (inactive)
same,growth inhibition,[4],99% (active)
same,outcome,[10],inactive
same,outcome,[5],inactive
CS(=O)(=O)Cc1ccc(Nc2nccc(N3CCCc4cc(NC(=O)Nc5cccc(C(F)(F)F)c5)ccc43)n2)cc1,growth inhibition,[1],99% (active)
same,inhibition,[2],46% (inactive)
same,inhibition,[3],-4% (inactive)
same,growth inhibition,[4],102% (active)
same,outcome,[5],inactive
same,outcome,[6],inactive
NCCNS(=O)(=O)c1ccc(-c2ccnc3[nH]c(-c4ccncc4)cc23)cc1,growth inhibition,[1],95% (active)
same,inhibition,[2],-10% (inactive)
same,inhibition,[3],3% (inactive)
same,growth inhibition,[4],96% (active)
same,outcome,[5],inactive
same,outcome,[6],inactive
O=S1(=O)NCc2ccc(Nc3nccc(Nc4ccc5c(cnn5Cc5ccccc5)c4)n3)cc21,growth inhibition,[1],33% (inactive)
same,inhibition,[2],-8% (inactive)
same,inhibition,[3],-1% (inactive)
same,growth inhibition,[4],94% (active)
same,outcome,[5],inactive
same,outcome,[6],inactive
CNC(=O)c1ccccc1Nc1nc(Nc2cccc(CS(C)(=O)=O)c2)ncc1C,growth inhibition,[1],95% (active)
same,inhibition,[2],74% (active)
same,inhibition,[3],-4% (inactive)
same,growth inhibition,[4],97% (active)
same,outcome,[5],inactive
same,outcome,[6],inactive
Cc1cc(Nc2ncc(Cl)c(Nc3ccccc3C(N)=O)n2)n[nH]1,growth inhibition,[1],96% (active)
same,inhibition,[2],70% (active)
same,inhibition,[3],-1% (inactive)
same,growth inhibition,[4],98% (active)
same,outcome,[5],inactive
same,outcome,[6],inactive
NCC(NC(=O)c1ccc(-c2c[nH]c3ncccc23)s1)c1ccccc1 (stereo not given),growth inhibition,[1],87% (active)
same,inhibition,[2],52% (active)
same,inhibition,[3],0% (inactive)
same,growth inhibition,[4],95% (active)
same,outcome,[10],inactive
same,outcome,[5],inactive
